Inconclusive results are not listed. Calls of active or inactive are those of the source. The calls were made as follows: active = hit-call score of the fitted dose curve at least 0.9, where 1 is the maximum; inconclusive = response in the unintended direction; inactive = score below 0.9.
What follows are compounds tested against Tyrosine-protein kinase Lyn (Homo sapiens) (UniProt P07948) (assay: ERF_FR_ENZ_hLYN: Eurofins (ERF) Enzymatic Radiometric [Km ATP] KinaseProfiler LeadHunter Assay for human LYN Tyrosine Kinase).
Sequence of Tyrosine-protein kinase Lyn (Homo sapiens) (P07948 whole entry, looked up): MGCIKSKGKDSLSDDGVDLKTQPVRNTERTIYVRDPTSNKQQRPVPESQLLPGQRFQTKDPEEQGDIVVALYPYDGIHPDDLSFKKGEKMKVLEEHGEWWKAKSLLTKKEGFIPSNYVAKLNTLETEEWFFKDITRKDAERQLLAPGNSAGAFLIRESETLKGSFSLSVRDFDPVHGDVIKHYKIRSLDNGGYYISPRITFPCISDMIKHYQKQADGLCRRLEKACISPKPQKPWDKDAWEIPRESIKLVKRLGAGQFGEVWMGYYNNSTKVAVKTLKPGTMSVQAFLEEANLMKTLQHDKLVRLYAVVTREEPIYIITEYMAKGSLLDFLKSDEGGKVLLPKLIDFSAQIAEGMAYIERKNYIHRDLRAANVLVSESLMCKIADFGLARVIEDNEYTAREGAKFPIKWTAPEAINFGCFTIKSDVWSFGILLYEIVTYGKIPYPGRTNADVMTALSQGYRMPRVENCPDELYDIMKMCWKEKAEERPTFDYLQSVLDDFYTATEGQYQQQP
Method: ERF_FR_ENZ_hLYN is a biochemical, single-readout assay that uses extracted gene-proteins in a cell-free assay. Measurements were taken 0.5 hour after chemical dosing in a 96-well plate. See LYN (B) Human TK Kinase Enzymatic HTRF Assay [Km ATP], Cerep.ERF_FR_ENZ_hLYN is an assay component calculated from the ERF_FR_ENZ_hLYN assay. It is designed to measure enzyme activity using a type of enzyme reporter as detected by fluorescence intensity with HTRF technology.Data from the assay component ERF_FR_ENZ_hLYN was analyzed at the assay endpoint, ERF_FR_ENZ_hLYN, in the positive analysis fitting direction relative to DMSO as the negative control and baseline of activity. Using a type of enzyme reporter, loss-of-signal activity can be used to understand changes in enzymatic activity as they relate to gene LYN. To generalize the intended target to other relatable targets, this assay endpoint is annotated to the kinase intended target family, where the subfamily is non-receptor tyrosine kinase.
Lyn (h) is incubated with 50 mM Tris pH 7.5, 0.1 mM EGTA, 0.1 mM Na3VO4, 0.1% […], 0.1 mg/mL poly(Glu, Tyr) 4:1, 10 mM MgAcetate and [gamma-33P]-ATP (specific activity and concentration as required). The reaction is initiated by the addition of the Mg/ATP mix. After incubation for 40 minutes at room temperature, the reaction is stopped by the addition of phosphoric acid to a concentration of 0.5%. An aliquot of the reaction is then spotted onto a filter and washed four times for 4 minutes in 0.425% phosphoric acid and once in methanol prior to drying and scintillation counting.Compound should be supplied in 100% DMSO.We require a stock solution at a concentration of at least 50x higher than the Final Assay Concentration of your cpd. A 10mM stock is also acceptable.When ordering fewer than 60 kinase assays, we need 120uL of 50x concentrated stock. For more than 60 assays, we need 420 uL of 50xcc stock. Please apply the conversion if you provide 10mM stock solution or compounds in powder form (pre-weighed is required) From 50 cpds supplied as solids, the TAT will be extended.

AC50, active:
O=C(/C=C/c1ccc(O)cc1)CC(=O)/C=C/c1ccc(O)cc1 2600 nM
COc1cc(/C=C/C(=O)CC(=O)/C=C/c2ccc(O)c(OC)c2)ccc1O 24.6 nM
COc1cc(CCC(=O)CC(=O)CCc2ccc(O)c(OC)c2)ccc1O 2360 nM
